PubChem BioAssay AID504329 (Southern Research Specialized Biocontainment Screening …, 2011)
Among all 340,000 compounds or so, about 1,000 (0.29%) were called active. Rule as the data show it: inconclusive = inhibition above about 27% without an active follow-up result; inactive = below that. A selection follows. Potency and affinity values are given separately.

Assay: NS1A inhibition, H1N1 influenza, cell based functional assay (AID 504329)
Conditions: percent inhibition, at 12.5 µM, hits give high values

Structure (SMILES) | inhibition
O=C(CC1C[C@H](C(=O)N2CCCCC2)[C@@]2(CCc3ccccc3)c3[nH]c4ccccc4c3CCN2C1=O)NCCCn1ccnc1 (stereo not given in full) | -10.1% (inactive)
CCN1C(=C2C(=O)c3ccccc3C2=O)C=Cc2ccccc21 | -0.12% (inactive)
CCN1/C(=C2\OC(=S)N(C)C2=O)C=Cc2ccccc21 | 4.12% (inactive)
CCN1C(=O)/C(=C2\C=Cc3ccccc3N2CC)OC1=S | 20.4% (inactive)
COCCN1C(=O)/C(=C2/C(=O)N(CC(=O)Nc3ccccc3Cl)c3ccccc32)SC1=S | 1.06% (inactive)
CCN1/C(=C2/SC(=S)N(C)C2=O)C=Cc2cc(C)ccc21 | 9.87% (inactive)
CCCN1/C(=C2/SC(=S)N(CC)C2=O)C=Cc2ccccc21 | -4.1% (inactive)
CN1C(=O)/C(=C2/C=Cc3ccccc3N2CCCS(=O)(=O)O)SC1=S | 8.55% (inactive)
CCN1C(=O)/C(=C2\SC(=S)N(NC(=O)c3ccccc3O)C2=O)c2ccccc21 | -6.27% (inactive)
CC(SCc1ccccc1)C(=O)Nc1ccccc1F (stereo not given) | 4.17% (inactive)
N#Cc1c(Sc2ncc(C(F)(F)F)cc2Cl)nsc1C/C=N\OCc1ccccc1Br | -7.95% (inactive)
Cn1nc(C(C)(C)C)cc1C(=O)NNC(=O)c1ccc(C(F)(F)F)cc1 | -21.4% (inactive)
O=C(NNc1cccc(Cl)n1)c1ccccc1CC[N+](=O)[O-] | -1.98% (inactive)
CCn1nc(NS(=O)(=O)c2ccc([N+](=O)[O-])cc2)c2cc3ccccc3nc21 | 4.22% (inactive)
CCC(C)(C)C1CCC2(CC1)NC(=O)N(CC(=O)N(C)Cc1ccc3c(c1)OCCO3)C2=O (stereo not given) | -14.3% (inactive)
CCN1C(=O)/C(=c2\o/c(=C3\C=Cc4ccccc4N3CC)c(=O)n2CC)SC1=S | 19.6% (inactive)
CCN1/C(=C2\C(=O)N(C)C(=S)N2C)C=Cc2ccccc21 | 6.98% (inactive)
O=C(NCCO)Nc1ccc(Cl)cc1 | 0.44% (inactive)
Cc1ccc(S(=O)(=O)CCC(=O)Nc2nccs2)cc1 | 6.51% (inactive)
O=C(Cc1c[nH]c2ccccc12)NNCc1ccc(N(CCCl)CCCl)cc1 | 14.4% (inactive)

Structure (SMILES) | inhibition
O=C(O)c1ccc(N=Nc2c(O)[nH]c3ccccc23)cc1 | -7.55% (inactive)
Oc1[nH]c2ccccc2c1N=Nc1ccc(F)cc1 | -3.37% (inactive)
O=C(Cc1ccc(Cl)c(Cl)c1)N1CCOCC1 | -9.69% (inactive)
O=C(N/N=C\c1cc2c(cc1[N+](=O)[O-])OCO2)c1cccs1 | -1.36% (inactive)
O=C(N/N=C/c1ccccc1[N+](=O)[O-])c1cccs1 | -0.41% (inactive)
Cc1ccc(C(=O)N/N=C\c2ccccc2[N+](=O)[O-])cn1 | 4.04% (inactive)
Cc1cc([N+](=O)[O-])cc(/C=N\NC(=O)C2COc3ccccc3O2)c1O (stereo not given) | 19.3% (inactive)
O=C(N/N=C/c1cccc([N+](=O)[O-])c1O)C(O)(c1ccccc1)c1ccccc1 | -8.83% (inactive)
Cc1cc(C(=O)N/N=C/c2cc(Cl)cc([N+](=O)[O-])c2O)n[nH]1 | -7.04% (inactive)
CCNC(=S)N(Cc1ccc2c(c1)OCO2)C1CC(=O)N(c2ccc(OC)cc2)C1=O (stereo not given) | -4.24% (inactive)
O=C(NCCN1CCOCC1)C(=O)NCc1ccco1 | -2.57% (inactive)
CC1CCC(NC(=O)CSc2nncs2)CC1 (stereo not given) | 1.05% (inactive)
Cc1cc2nc(-c3ccc(SCC(=O)Nc4ccc(S(=O)(=O)NC5CC5)cc4)nc3)[nH]c2cc1C | -2.72% (inactive)
C=CCOc1ccccc1/C=C/C(=O)O | 1.54% (inactive)
CC(=O)c1ccc(N(C)C)c2c(N(C)C)cccc12 | -6.19% (inactive)
CN(C)c1cccc2c(/C=N/O)ccc(N(C)C)c12 | 5.22% (inactive)
Cc1nn(-c2ccccc2)c2c1C(c1ccccc1)C(C#N)=C(N)O2 (stereo not given) | -4.13% (inactive)
Cc1nn(-c2ccccc2)c2c1C(c1cccs1)C(C#N)=C(N)O2 (stereo not given) | 11.8% (inactive)
Cc1ccc(-n2nc(C)c3c2OC(N)=C(C#N)C3c2ccco2)cc1 (stereo not given) | 15.8% (inactive)
Cc1ccc(-n2nc(C)c3c2OC(N)=C(C#N)C3c2ccncc2)cc1 (stereo not given) | -2% (inactive)
